We go through 68 molecules from PubChem BioAssay AID1745857 (National Center for Advancing Translational Sciences (NCATS), 2022).

Among all 120,000 compounds or so, about 370 (0.31%) were called active. Roughly 4% stayed inconclusive and do not appear here. The sample holds actives, similar compounds and a random draw of the others, so the mix is not that of the screen. Calls follow the shape of the full dose curve.
% is scaled to controls: 0 for no effect and ±100 for the full control effect; potency is read from the fitted curve at half-maximal effect.

This assay is described as follows: Primary qHTS Assay for Foot and Mouth Disease Virus Antivirals against NCGC Sytravon and CBC Compound Libraries: Renilla Luciferase Signal. Also: nearly all actives have a fitted effect of over 55% in size. To be noted: FMDV replicon cells; series mostly up to 57.5 µM; activity change, negative = inhibition: at the top concentration.
Consider `CCOc1ccccc1NC(=O)N1CCC2(CC1)c1cccn1-c1ccc(C)cc1N2CC`, for which the “activity change, negative = inhibition” value was -9.05% (inactive). Turning to `COC1CC(OC2CCC3(C=O)[C@H]4CCC5(C)C(C6=CC(=O)OC6)CCC5(O)[C@@H]4CCC3(O)C2)OC(C)C1O` (stereo partly drawn), the Potency was 398 nM (active).

For the molecule `COCCNC(=O)COc1cc(O)c2c(=O)cc(-c3ccccc3)oc2c1`, the “activity change, negative = inhibition” value is -3.95% (inactive).

As for `CCOc1cccc2c(C)nc(Nc3nc(CSc4ccc(C)cc4)cc(=O)[nH]3)nc12`, the “activity change, negative = inhibition” value was -3.54% (inactive). On to `CC(NCc1cccs1)C12CC3CC(CC(C3)C1)C2` (stereo not drawn), for which the “activity change, negative = inhibition” value is 1.23% (inactive). Still for that read-out and setting: next, `O=C(CC1(O)C(=O)N(CN2CCOCC2)c2ccccc21)c1ccc2ccccc2c1` (stereo not drawn): 69.4% (inactive); `COc1ccc(Nc2nc3ccccc3nc2NS(=O)(=O)c2ccc(OC)cc2)cc1`: 284% (inactive); `CCc1cccc(NC(=O)c2ccc3c(c2)NC(=O)CS3)c1`: -4.7% (inactive). On the same count and under the same terms, next, `O=C(NCC1CC1)c1cc(-c2ccncc2)nc2ccccc12`: -3.62% (inactive); `Cc1ccc(NC(=O)Cn2cc(/C=C3\NC(=O)NC3=O)c3ccccc32)cc1`: -7.74% (inactive).

Turning to `O=C1CCSc2c1cccc2C(=O)NCc1ccccc1Cl`, the “activity change, negative = inhibition” value is 28.6% (inactive). `O=C(Cc1cnc(-c2ccccc2F)s1)Nc1nccs1`: the “activity change, negative = inhibition” value was -1.54% (inactive). Same read-out and setting: as for `CC(C)Oc1ccc(C(O)(CC[N+](C)(C)C)C2CCCCC2)cc1` (stereo not drawn), the figure is -5.33% (inactive). With `COC(=O)COc1ccc2c(C)c(CC(=O)OC)c(=O)oc2c1C`, the “activity change, negative = inhibition” value is -19.7% (inactive). Regarding `Oc1c(Cl)cc(Cl)c(Cl)c1Cc1c(O)c(Cl)cc(Cl)c1Cl`, the Potency is 10000 nM (active).

As to `O=C(CCc1ncc(-c2ccc(F)cc2)o1)NCC(c1ccccc1)N1CCCC1` (stereo not drawn), the “activity change, negative = inhibition” value was -17.8% (inactive).

For `CC(C)COc1ccc(/C=C(\C#N)C(=O)Nc2ccccc2C(=O)O)cc1`, the “activity change, negative = inhibition” value is 112% (inactive). Still for that read-out and setting: next, `COC(=O)c1[nH]c2ccc(F)cc2c1NC(=O)CCN1CCC(C)CC1`: -9.84% (inactive); `CN(C)S(=O)(=O)c1cccc(C(=O)Nc2cccc(Oc3ccccc3)c2)c1`: 14.5% (inactive). Still for that read-out and setting: as for `Cc1cccc(NC(=O)CN2CCCN(c3ncc(C(F)(F)F)cc3Cl)CC2)c1`, the figure is -9.07% (inactive); as for `O=C(Cc1c[nH]c2ccccc12)N1CCN(C(=O)c2ccccc2)CC1`, -4.71% (inactive).

Consider `Cc1cccc(OCCn2cc(S(=O)(=O)N3CCCC3)ccc2=O)c1`, for which the “activity change, negative = inhibition” value was 12.5% (inactive). As for `Brc1ccc(/C=N/Nc2nc3ccccc3c3ccccc23)cc1`, the “activity change, negative = inhibition” value was 11.2% (inactive). Same read-out and setting: as for `C=C(C)CN1CCN(c2oc(C3CC3)nc2C#N)CC1`, the figure is 0.962% (inactive); as for `CCCCCCCCCOc1ccc(C(=O)c2ccccc2)cc1`, 19.7% (inactive); as for `O=C(CSc1ccc2c(c1)OCCCO2)NC(c1ccccc1)c1cccs1` (stereo not drawn), 20.5% (inactive). The same measure, in the same setting: next, `CC(C)Sc1c(C(C)C)cnc2c1c(=O)n(C)c(=O)n2C`: 13.9% (inactive); `Cc1c(C)[n+](=O)c2cc(F)c(F)cc2n1[O-]`: 21.4% (inactive). On the same count and under the same terms, next, `O=C(NCc1cccnc1)C(=O)NCC(c1cccnc1)N1CCN(c2ccccc2)CC1` (stereo not drawn): -12.2% (inactive); `COc1ccccc1NC(=O)C(=O)NCC(c1cccnc1)N1CCN(c2ccccc2F)CC1` (stereo not drawn): -20.7% (inactive).

Regarding `COC(=O)CNC(=O)c1cc2occc2n1Cc1ccccc1`, the “activity change, negative = inhibition” value is -3.45% (inactive). On the same count and under the same terms, as for `COCCn1c(C)cc(C(=O)CSc2nnc(-c3ccccc3OC)n2-c2ccc(Cl)cc2)c1C`, the figure is -11.3% [at 1.06 µM] (inactive). Same read-out and setting: as for `O=C(O)c1ccc(CNCc2ccco2)cc1`, the figure is 5.71% (inactive). Still for that read-out and setting: as for `CCN(C(=O)Cn1c(CN2CCOCC2)nc2ccccc21)c1ccccc1`, the figure is -15% (inactive); as for `CCOC(=O)CN1C(C(=O)c2ccccc2)=C(OC(=O)CC)c2ccccc2S1(=O)=O`, 1.36% (inactive); as for `Cc1sc2nc(CN3CCOCC3)nc(N(C)CC(=O)Nc3ccc(F)cc3)c2c1C`, -4.28% (inactive).

Take `CCCCn1c(=O)[nH]c(=O)c2c1nc(CSc1nnc(-c3ccco3)n1C)n2CC`: the “activity change, negative = inhibition” value was 4.85% (inactive). Consider `Cc1ccc(C(=O)O)cc1S(N)(=O)=O`, for which the “activity change, negative = inhibition” value was 2% (inactive). With `COc1ccc(-c2csc3c2NC(=O)CC3c2ccc(OCC(N)=O)c(OC)c2)cc1` (stereo not drawn), the Potency was 2820 nM (active). On to `CN1CC[C@H](c2c(O)cc(O)c3c(=O)cc(-c4ccccc4Cl)oc23)[C@H](O)C1`, for which the Potency is 1000 nM (active). For `O=C1c2ccccc2NC(c2cnc3ccccc3n2)N1c1ccc(F)cc1` (stereo not drawn), the “activity change, negative = inhibition” value was 2.44% (inactive). Same read-out and setting: as for `O=C(COc1ncnc2ccccc12)Nc1ccccc1Cl`, the figure is 5.08% (inactive). For `Cc1cc2nc(/N=C(\N)NC(=O)Cc3ccccc3)nc(C)c2cc1C`, the “activity change, negative = inhibition” value was -1.81% (inactive). Same read-out and setting: as for `CCOCCCNc1oc(-c2ccc(S(=O)(=O)N(C)C)cc2)nc1C#N`, the figure is 11.5% (inactive); as for `COc1ccc(/C=C/c2ccc3cccc(O)c3n2)cc1OC`, 22.5% (inactive); as for `N#Cc1ccccc1COC(=O)c1ccccc1NCCO`, 17.4% (inactive). The same measure, in the same setting: as for `COC(=O)c1ccc(C(=O)NCc2ccccc2C)cc1`, the figure is 74% (inactive).

Consider `Cc1cccc(NC(=O)c2cccc3ncccc23)c1`, for which the “activity change, negative = inhibition” value is -4.62% (inactive). The same measure, in the same setting: as for `CCN(CC)CCCNC(=O)C(=O)Nc1cccc2[nH]ccc12`, the figure is -2.93% (inactive); as for `CCCCn1c(=O)[nH]c(=O)c2c1nc(CSc1n[nH]c(C)n1)n2CC`, 17% (inactive); as for `CCOC(=O)c1ccc(Oc2coc3cc(OC)ccc3c2=O)cc1`, 2.18% (inactive).

In the case of `COCCn1c(SCc2cc(C)ccc2OC)nnc1-c1ccccc1`, the “activity change, negative = inhibition” value is 51.2% (inactive). Still for that read-out and setting: next, `COc1ccc(CNC(=O)NCc2noc3ccc(C)cc23)cc1`: 0% (inactive); `COc1ccc(NC(=O)c2cccc(-n3cccc3)c2)c(OC)c1`: 21.8% (inactive). Consider `COc1ccccc1N1CCN(C(CNC(=O)C(=O)NCc2ccc(C)cc2)c2cccnc2)CC1` (stereo not drawn), for which the Potency was 7080 nM (active). With `Cc1noc(C)c1S(=O)(=O)N(C)CC(=O)Nc1ccc(C(C)(C)C)cc1`, the “activity change, negative = inhibition” value is -15.4% (inactive). Same read-out and setting: as for `Cc1c(-c2ccccc2)oc2c(C(=O)OCC(=O)C(C)(C)C)cccc2c1=O`, the figure is 24.8% (inactive); as for `Cn1c(=O)c2nc(SCC(=O)NCc3ccc(Cl)cc3)n(C)c2n(C)c1=O`, -0.19% (inactive); as for `Cc1ccc(-c2noc(Cn3cnc(C#N)n3)n2)cc1F`, -14.4% (inactive). Same read-out and setting: next, `COc1ccc(C2CC(=O)Nc3c2c(=O)nc2c(C)cccn32)cc1OC` (stereo not drawn): 129% (inactive).

Turning to `Cc1ccc(-c2csc3c2NC(=O)CC3c2ccc(C)cc2)cc1` (stereo not drawn), the “activity change, negative = inhibition” value is -2.07% (inactive). Same read-out and setting: as for `CCC(C)NC(=O)COc1ccc2c(C)cc(=O)oc2c1` (stereo not drawn), the figure is -9.07% (inactive).

Turning to `COc1ccc(S(=O)(=O)N2CCC(C(=O)NCc3cccnc3)CC2)cc1`, the “activity change, negative = inhibition” value is 13% (inactive). The same measure, in the same setting: next, `N#Cc1cn(C2CC2)c(=O)n(Cc2coc(-c3cccc(Cl)c3)n2)c1=O`: -10.6% (inactive); `Cc1ccc(CC(=O)N(C)CC(=O)N(CC(C)C)c2c(N)n(CC(C)C)c(=O)[nH]c2=O)cc1C`: -10.9% (inactive). `COc1ccc(Nc2nc(-c3ccc(NC(C)=O)cc3)cs2)cc1`: the “activity change, negative = inhibition” value is 21.3% (inactive).

Turning to `Cn1c(=O)c2c(ncn2CC(=O)NCCc2cccc(F)c2)n(C)c1=O`, the “activity change, negative = inhibition” value was -3.59% (inactive).

In the case of `c1ccc(N2CCN(c3nc(N4CCCCC4)nc4nccnc34)CC2)cc1`, the “activity change, negative = inhibition” value is -1.01% (inactive).
